Assay results published in PubChem BioAssay AID652015 (National Center for Advancing Translational Sciences (NCATS), 2013).
Results filed as inconclusive are left out. The call rests on the fitted dose curve; in most records, active means well fitted inhibition curve with a large enough effect; inconclusive means small, poorly fitted or top-dose-only effect; inactive means no such curve, though single readings can be large or run the other way.

biological target: Coelenterazine h 2-monooxygenase (Renilla reniformis) (UniProt P27652); experiment: qHTS Assay for Inhibitors of Sea Pansy Luciferase from the GSK Published Protein Kinase Inhibitor Set; details: purified Renilla luciferase, luminescence; series mostly up to 57.5 µM; activity change, negative = inhibition: at the top concentration
Sequence (P27652 whole entry, looked up): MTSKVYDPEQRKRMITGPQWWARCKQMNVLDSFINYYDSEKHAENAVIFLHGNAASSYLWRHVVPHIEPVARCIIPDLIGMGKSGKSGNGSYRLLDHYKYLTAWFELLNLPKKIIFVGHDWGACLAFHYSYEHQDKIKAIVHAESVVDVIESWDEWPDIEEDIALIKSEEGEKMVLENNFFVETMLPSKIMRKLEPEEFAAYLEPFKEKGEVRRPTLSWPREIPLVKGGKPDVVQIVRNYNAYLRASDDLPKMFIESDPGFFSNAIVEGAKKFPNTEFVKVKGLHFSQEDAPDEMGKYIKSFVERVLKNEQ
Outline: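 Purified R. reniformis luciferase (1 nM final) with 5 uM coelenterazine h in 50 mM Tris acetate pH 7.5, 100 uM NaCl, 0.01% Tween-20, 0.05% BSA. A titration, about 60 uM to 300 pM; luminescence read after about 2 min.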

Activity change, negative = inhibition, inactive:
COc1cc(Nc2ncc3c(C)nc(-c4cccc(C(F)(F)F)c4)n3n2)cc(OC)c1OC 6.69%, COc1ccc(-c2nn3ncccc3c2-c2ccnc(Nc3cccc(C(F)(F)F)c3)n2)cc1 13.7%, O=C(OC1CNC(C#Cc2cc3ncnc(Nc4ccc(OCc5cccc(F)c5)c(Cl)c4)c3s2)C1)N1CCOCC1 (stereo not given) 25.9%, CCn1c(-c2nonc2N)nc2c(C#CC(C)(C)O)nc(CN3CCCC3)cc21 21.5%, COc1cccc(-n2ncc3c(NN=Cc4cccc(F)c4)ncnc32)c1 32.8%, N#Cc1cccc(Nc2nccc(-c3cnn4ncccc34)n2)c1 17.2%, N#Cc1c(NC(=O)c2ccc(F)cc2)sc2c1CCCC2 8.45%, CS(=O)(=O)Nc1ccc(-c2cc(-c3ccccc3)cc(C(N)=O)c2N)cc1 21.1%, Cc1cc(O)cc(C)c1C=Cc1cncc(C(N)=O)c1 28.5%, COc1cc(C=NNc2ncnc3[nH]ncc23)ccc1O 36.2%, COc1cc2ncn(-c3cc(OCc4ccccc4S(C)(=O)=O)c(C#N)s3)c2cc1OC 1.76%, COc1cccc(C=NNc2ncnc3c2cnn3-c2cccc(OC)c2)c1 30.6%, Nc1ccc(C#Cc2cncnc2Nc2ccc(OCc3cccc(F)c3)c(Cl)c2)cc1 12.3%, COc1ccc(-c2oc3ncnc(N)c3c2-c2ccc(NC(=O)Nc3cc(C(F)(F)F)ccc3F)cc2)cc1 3.79%, CCOc1ccc2c(-c3ccnc(Nc4cccc(C(F)(F)F)c4)n3)cnn2n1 26.7%, FC(F)(F)c1cccc(Nc2nccc(-c3cnn4nc(-c5ccccc5)ccc34)n2)c1 21.2%, CC(=O)Nc1cccc(C#Cc2cncnc2Nc2ccc(OCc3cccc(F)c3)c(Cl)c2)c1 9.74%, CC1=C(C(=O)Nc2ccc3[nH]ncc3c2)C(c2ccc(F)cc2)N=C(c2ccc(C(F)(F)F)nc2)N1 (stereo not given) 32.8%, Fc1ccc(-c2ncn(C3CCNCC3)c2-c2ccnc(Oc3ccc4c(c3)OCO4)n2)cc1 13.2%, COc1ccc2c(-c3ccnc(Nc4cccc(OC(F)(F)F)c4)n3)cnn2n1 43.3%, Fc1cccc(COc2ccc(Nc3ncnc4cc(-c5ccc[nH]5)sc34)cc2Cl)c1 9.53%, NS(=O)(=O)c1ccc(-c2ccc3c(NC(=O)C4CC4)n[nH]c3c2)cc1 20.8%, CCS(=O)(=O)c1ccc(OC)c(Nc2ncc(-c3cccc(C(C)=O)c3)o2)c1 5.78%, NC(=O)c1ccc(Oc2nccc(-c3c(-c4ccc(F)cc4)ncn3C3CCNCC3)n2)cc1 32.1%, COc1cc2ncnc(Nc3ccc(C)c(O)c3)c2cc1OC 28.5%, COc1cc(N2CCN(C(C)C)CC2)ccc1Nc1nc(Nc2cccc(F)c2C(=O)O)c2cc[nH]c2n1 8.99%, O=C(Nc1ccc(Oc2ccc3nc(NC(=O)c4ccccc4)[nH]c3c2)cc1)Nc1cc(C(F)(F)F)ccc1F 4.44%, CN1CCC(C(=O)Nc2n[nH]c3nnc(-c4ccccc4)cc23)CC1 39.3%, COc1ccc2cc(-c3c(-c4ccncc4)nc(-c4ccc(S(C)(=O)=O)cc4C)n3C)ccc2c1 -10.9%, Cn1c(-c2nonc2N)nc2cnccc21 13%, O=S(=O)(CCOCc1ccc(-c2ccc3ncnc(Nc4ccc(OCc5cccc(F)c5)c(Cl)c4)c3c2)o1)c1ccccc1 34.9%, O=C(Nc1n[nH]c2cc(-c3ccccc3)ccc12)C1CC1 34.2%, OCCCNc1nccc(-c2c(-c3ccc(F)cc3)nn3cc(C(F)(F)F)ccc23)n1 39.6%, COc1ccc(-c2ccc3c(NC(=O)C4CC4)n[nH]c3n2)cc1 46.2%, CCN(CC)S(=O)(=O)c1ccc(OC)c(Nc2ncc(-c3ccccc3)o2)c1 52.6%, COc1ccc(-c2ccncc2)cc1C(N)=O 45.5%, CC(C)c1ccc(Nc2nccc(-c3cnn4ncccc34)n2)cc1 32.8%, COC(=O)Nc1nc2ccc(Sc3ccc(NC(=O)Nc4cc(C(F)(F)F)ccc4F)cc3)cc2[nH]1 74.4%, Nc1nccc(C#Cc2cncnc2Nc2ccc(OCc3cccc(F)c3)c(Cl)c2)n1 1.01%, COc1ccc(-c2cc3c(N)ncnc3o2)cc1 37.2%
